# Bioassay records deposited in PubChem by National Center for Advancing Translational Sciences (NCATS).
# Shown are actives, neighbours in structure and some others; about 19% of the full set was active somewhere.
# DT40 TDP1 no CPT: qHTS for Inhibitors of human tyrosyl-DNA phosphodiesterase 1 (TDP1): qHTS in cells in absence of CPT; DT40 Tdp1-/- hTDP1 cells, no CPT, ATP luminescence, 48 h; Potency, µM (top dose mostly 46.2 µM), for inactives: at the top dose activity change, negative = growth inhibition, actives largely listed as inhibitors; hit rate 15% among 420,000; AID 686978, 2013; note: nearly all actives have a fitted effect of over 55% in size
#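 Growth kinetics read by CellTiter-Glo luminescence after ≥48 hr at 37 °C. Cells: DT40 Tdp1-/- stably carrying human TDP1, 400 per well, compound exposure in the absence of CPT (DMSO vehicle).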
# KB-3-1 cytotox: kills parental KB-3-1 adenocarcinoma cells; Potency, µM (titrated, usually from 46.1 µM), hits mostly cytotoxic; hit rate 1.4% among 400,000; KB-3-1 viability, CellTiter-Glo ATP luminescence, 72 h; note: nearly all actives have a fitted effect of over 60% in size
#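 72 h, 37 °C compound treatment of KB-3-1 parental cells; CellTiter-Glo added, 10 min, luminescence read. Data corrected against DMSO-only plates and normalized before curve fitting.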
# HT1080-NT tox: kills 2HG-producing HT-1080-NT fibrosarcoma cells; HT-1080-NT fibrosarcoma viability, CellTiter-Glo ATP luminescence, 48 h; Potency, µM (top dose mostly 46.1 µM), inactives show at the top dose activity, negative = less viability, usual class: cytotoxic; hit rate 1.6% among 360,000; AID 686970;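 note: NT is the 2HG producing partner of a matched IDH1 knockdown line; 0% = DMSO-treated cells and -100% = media-only wells without cells; nearly all actives have a fitted effect of over 55% in size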
#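 A 48-hour cytotoxicity screen used HT-1080-NT cells plated 2 hours before compound delivery. ATP-based CellTiter-Glo luminescence measured viability, normalized to DMSO and no-cell controls.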
# KB-V1 cytotox: kills drug-selected multidrug resistant KB-V1 cells; KB-V1 MDR cells viability, CellTiter-Glo, 72 h; hit rate 3.4% among 400,000; Potency, µM (highest dose often 46.1 µM), hits mostly cytotoxic; note: nearly all actives have a fitted effect of over 60% in size
#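 Cytotoxicity toward P-gp-expressing KB-V1 cells was determined as loss of CellTiter-Glo luminescence after 72 h at 37 degrees C. Compounds were tested in quantitative HTS format across a concentration range, with curves fitted to normalized data.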
# HT1080 IDH1KD tx: HT-1080 IDH1 knockdown cell toxicity (counter line); HT-1080 IDH1 knockdown viability, ATP luminescence, 48 h; Potency, µM (doses to about 46.1 µM), for the others: top-dose activity, negative = toxicity, most hits filed as cytotoxic; hit rate 2% among 360,000;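 note: 0% = DMSO wells and -100% = cell-free medium wells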
#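 CellTiter-Glo luminescence after 48 h compound exposure at 37 degrees C of IDH1-knockdown HT-1080 cells in 5% FBS RPMI. %Activity scaled between DMSO wells and cell-free media wells, with curves fitted and assigned curve classes.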
# DT40 TDP1 CPT: growth inhibition of DT40 Tdp1-/-;hTDP1 cells with camptothecin (screen for TDP1 inhibitors). Potency, µM (series often up to 46.2 µM), for the others: at the highest dose activity change, negative = growth inhibition, usual class: inhibitors. hit rate 12% among 420,000. chicken DT40 Tdp1-/-;hTDP1 cells + 20 nM CPT, ATP luminescence, 48 h; note: nearly all actives have a fitted effect of over 55% in size
#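 Cell growth measured by CellTiter-Glo luminescence after a minimum 48 h, 37 C compound exposure with 20 nM CPT in Tdp1-knockout DT40 cells stably expressing hTDP1, seeded 400/well; qHTS titration format.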
# An asterisk follows results filed as active; i = inactive; ? = inconclusive; nt = no result given; ! = a repeat was not active. Calls come from the whole dose curve; as a rule, active = well fitted curve in the direction sought with a large enough effect; inconclusive = small, poorly fitted or top-dose-only effect, or another doubt; inactive = no such curve, though single readings can be large; an effect the other way counts as inactive or inconclusive. Unless noted, % is set by controls: 0 for no effect and ±100 for the full control effect; potency is the fitted concentration of half-maximal effect.
SMILES,DT40 TDP1 no CPT,KB-3-1 cytotox,HT1080-NT tox,KB-V1 cytotox,HT1080 IDH1KD tx,DT40 TDP1 CPT
COCCCNC(=O)C[C@@H]1C[C@@]2(C(=O)OC)CC(C)(C)CC=C2N(Cc2ccccc2)C1=O,-10%,i,0%,i,-4%,?
CCOC(=O)c1nn(-c2ccc(F)cc2)c(=O)cc1OCC(=O)Nc1ccc(F)c(F)c1,0%,i,-2%,i,4%,-17%
COc1ccc(NC(=O)CCCc2nnc3n(C(C)C)c(=O)c4sccc4n23)cc1Cl,23µM*,nt,nt,nt,nt,13µM*
Cc1ccccc1C(=O)N1CCN(c2ccc(NC(=O)c3ccco3)cc2Cl)CC1,9.2µM*,i,?,?,?,15µM*
Cc1ccc(C)c(N(C(=O)Cc2cccs2)C(C(=O)NC2CCCC2)c2ccc(C)o2)c1 (configuration not stated),13µM*,i,-2%,?,6%,23µM*
O=C(Cn1c(=O)n(Cc2nc(-c3ccccc3)no2)c(=O)c2ccccc21)Nc1cccc(C(F)(F)F)c1,21µM*,?,nt,?,nt,?
Cc1nc2ccc(C(=O)N3c4ccccc4N=C(c4ccc5c(c4)OCO5)C3C(=O)NCc3ccccc3)cc2[nH]1 (configuration not stated),1.6µM*,i,-15%,i,-22%,2.1µM*
CC(C)COc1cccc(-c2cc(C(=O)N/N=C/c3ccncc3)c3ccccc3n2)c1,?,?,-26%,?,18µM*,9.2µM*
COc1cc(/C=N/NC(=O)c2cnn3c(C)cc(-c4ccccc4)nc23)ccc1O,16µM*,i,5%,i,5%,23µM*
CC(C)c1cc(C(=O)N2CCCC(N3CCN(c4ccc(F)cc4)CC3)C2)n(C)n1 (configuration not stated),?,i,-2%,i,-20%,16µM*
COc1cccc(CNc2ncnc3cc(Cl)ccc23)c1,?,i,-8%,?,?,?
COc1ccc2cc(C(=O)C3CCCN(C(=O)c4cnccn4)C3)ccc2c1 (configuration not stated),?,i,-10%,i,-1%,?
CCOc1ccc(NC(=O)Nc2ccc3snnc3c2)cc1,16µM*,i,nt,?,nt,?
Fc1ccc2c(c1)-c1nc(-c3ccccc3)cc(-c3ccccc3)c1CO2,-27%,i,nt,?,nt,?
COc1ccc(CC(N)c2csc(NC(=O)c3ccc(F)cc3)n2)cc1 (configuration not stated),23µM*,i,21µM*,i,?,?
O=C(c1cccc(Br)c1)c1cn(-c2ccccc2)nc1C(=O)c1ccccc1,16µM*,i,8%,12µM*,4%,18µM*
COc1ccc(Oc2ccc(/C=C/C(=O)c3cccc(OC)c3)cc2[N+](=O)[O-])cc1,7.3µM*,?,?,?,?,7.3µM*
O=C(NC(=S)N1CCN(C/C=C/c2ccccc2)CC1)c1ccc(F)cc1,?,?,-18%,?,?,?
CCn1c(SCC(=O)NC2=NCCS2)nnc1C(C)NC(=O)c1ccccc1Br (configuration not stated),2%,i,15%,i,4%,2%
CC(C)C[C@H]1CN([C@@H](CC(C)C)CN2CCC[C@@H]2CN2C(=O)C(=O)NC[C@@H]2Cc2ccccc2)C(=O)C(=O)N1CC1CCCCC1,?,i,2%,?,2%,?
CC(C)NC(=O)C1Cc2c(-c3ccccc3Oc3ccccc3)ccnc2O1 (configuration not stated),?,i,-8%,i,-9%,?
CNC(=O)C(=O)Nc1nc(C23CC4CC(CC(C4)C2)C3)cs1,-24%,i,0%,i,-4%,-1%
Cc1ccc2[nH]c(=O)c(C3C(C#N)=C(N)Oc4c3ccc3cccnc43)cc2c1 (configuration not stated),21µM*,16µM*,-27%,2.6µM*,?,21µM*
Cc1cc(C)c(OCC(=O)OCC(=O)NC2CCC(C)CC2)c(C)c1 (configuration not stated),-15%,i,17%,i,14%,-2%
Cc1cc(C)c(S(=O)(=O)N2CCC(N3CCN(Cc4ccc(F)cc4)C(=O)C3=O)CC2)c(C)c1,-23%,i,nt,i,nt,?
SMILES,DT40 TDP1 no CPT,KB-3-1 cytotox,HT1080-NT tox,KB-V1 cytotox,HT1080 IDH1KD tx,DT40 TDP1 CPT
CC(=O)N1CCCc2cc(S(=O)(=O)N3CCCC(C(=O)N4CCN(c5cc(C)ccc5C)CC4)C3)ccc21 (configuration not stated),6.5µM*,?,?,?,?,6.5µM*
O=C(N/N=C/c1ccc(O)c(O)c1O)/C(=C/c1ccc([N+](=O)[O-])cc1)NC(=O)c1ccccc1,5.8µM*,i,?,i,15µM*,4.6µM*
Cn1c(=O)c2c(-c3ccccc3)n(-c3ccccc3F)cc2n(C)c1=O,13µM*,i,24%,i,12%,15µM*
CCc1ccc(CNC(=O)CCCn2ccc3cc(S(=O)(=O)N4CCCC4)ccc32)cc1,4.1µM*,5.8µM*,nt,?,nt,4.6µM*
O=C(CCc1ccc(S(=O)(=O)N2CCOCC2)cc1)Nc1ccccc1F,-29%,i,6%,i,-3%,-5%
Cc1cc(C)n2c(Nc3ccc4c(c3)OCCO4)c(-c3ccc(Cl)cc3)nc2n1,?,i,nt,i,nt,?
Cc1ccccc1-c1nc(CN2CCC(C(=O)NCCCN3CC(C)CC(C)C3)CC2)c(C)o1 (configuration not stated),?,?,-17%,i,-28%,23µM*
COc1ccc(OC)c(NC(=O)Nc2cccc3ccccc23)c1,-19%,i,2%,7.3µM*,9%,-19%
CC1CCN(C(=O)c2cc3c(=O)n(C)c4ccccc4c3s2)CC1,?,i,nt,i,nt,12µM*
CCCCC1CC2=C(C(=O)OC(C)(C)O2)C(c2ccc(F)cc2)O1 (configuration not stated),-16%,i,11%,i,3%,4%
CCOC(=O)c1c(NC(=O)CSc2nnc(CNC(=O)c3ccco3)n2C)sc2c1CCC2,?,i,-2%,21µM*,-20%,-25%
CSc1nc2ccc(Nc3nc(N4CCOCC4)nc(N4CCOCC4)n3)cc2s1,16µM*,?,?,18µM*,?,23µM*
N#CCSc1ccccc1NC(=O)COC(=O)C1CCN(C(=O)c2ccc(Cl)cc2)CC1,-16%,i,-2%,i,4%,2%
CC1=C(c2ccc(C)c(C)c2)S(=O)(=O)N(Cc2ccc(C(=O)NCc3cccc(C)c3)cc2)C1=O,?,i,nt,i,nt,?
